# High-throughput results (PubChem BioAssay)
# A selection: hits, their analogues and other compounds. The true share with any hit is near 2.3%.
# M1 antag: antagonists of human M1 muscarinic receptor; 360,000 compounds, 1.3% hits; AID 588852; inhibition, % at 3 µM; P11229; CHO-K1 hM1, Fluo-8 calcium fluorescence, ACh EC80 antagonist;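 active means percent inhibition above its own plate's cutoff, namely the mean of that plate's compound wells plus 3 SD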;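 further: peak over basal fluorescence ratio during 140 s after agonist addition; 0% = ACh EC80 plus DMSO and 100% = DMSO alone without agonist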
# Target sequence (P11229 whole entry, looked up): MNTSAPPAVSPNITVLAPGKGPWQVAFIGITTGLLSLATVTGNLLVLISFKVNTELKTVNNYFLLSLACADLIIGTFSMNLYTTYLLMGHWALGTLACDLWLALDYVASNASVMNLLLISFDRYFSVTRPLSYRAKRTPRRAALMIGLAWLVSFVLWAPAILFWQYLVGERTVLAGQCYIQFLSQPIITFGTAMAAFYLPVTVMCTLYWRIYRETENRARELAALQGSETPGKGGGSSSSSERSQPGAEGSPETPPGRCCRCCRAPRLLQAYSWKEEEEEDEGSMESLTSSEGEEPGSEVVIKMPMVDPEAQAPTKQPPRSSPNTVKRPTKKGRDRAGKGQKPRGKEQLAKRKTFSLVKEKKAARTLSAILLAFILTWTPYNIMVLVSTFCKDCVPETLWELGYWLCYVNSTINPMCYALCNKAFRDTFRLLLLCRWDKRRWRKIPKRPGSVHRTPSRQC
# M1 PAM parental: M1 PAM counterscreen hit in parental CHO-K1 cells | activation, % at 3 µM | ATP EC20, Fluo-8 calcium fluorescence; 0% at ATP EC20, 100% at ATP max | 360,000 compounds, 0.02% hits;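 active means activation above the run cutoff, the mean activation of all test compounds plus 3 SD, cut at about 40% in these data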;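 further: peak over basal fluorescence ratio in a 140 s read after ATP addition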
# M1 PAM: human CHRM1 positive allosteric modulation; activation, % at 3 µM; P11229; CHO-K1 hM1, Fluo-8 calcium fluorescence, ACh EC20; 0% = ACh EC20, 100% = maximal ACh; AID 588819; 360,000 compounds, 0.088% hits; in the data active means activation above about 19%, passing the limit was not always enough
# M1 ag parental: nonselective activator or artifact in parental CHO-K1 cells. activation, % at 3 µM. Fluo-8 calcium fluorescence; scaled to maximal ATP response, vehicle zero. 360,000 compounds, 0.48% hits. AID 602248; in the data active means activation above about 15%;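 further: untransfected CHO-K1 host cells lacking M1 receptor as counterscreen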
# CHO-K1 Ca antag: nonselective inhibitor or artifact in parental CHO-K1 cells; inhibition, % at 3 µM; 360,000 compounds, 0.6% hits; ATP-induced calcium, Fluo-8 fluorescence;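 active means inhibition above a per-plate cutoff, the plate's mean sample inhibition plus 3 SD, cut at about 24% in these data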;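 further: 0% = DMSO plus EC80 ATP and 100% = DMSO alone without ATP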
# M1 ag: agonists of human M1 muscarinic receptor; P11229; CHO-K1 hM1, Fluo-8 calcium fluorescence, agonist mode; 0% DMSO, 100% acetylcholine EC100; activation, % at 3 µM; 360,000 compounds, 0.33% hits;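 active means activation above the run's mean compound activation plus 3 SD, cut at about 16% in these data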;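 further: peak over basal fluorescence ratio within a 140 s kinetic read after compound addition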
# * hit, by the source's call.
SMILES,M1 antag,M1 PAM parental,M1 PAM,M1 ag parental,CHO-K1 Ca antag,M1 ag
O=C(Nc1ccc(Oc2ccccc2)nc1)C1CCN(Cc2cccc(F)c2)CC1,-1,-2,3,24*,8,3
COc1ccc(N2C(=O)CC(N3CCN(S(=O)(=O)c4c(C)cc(C)cc4C)CC3)C2=O)cc1 (stereo unspecified),-3,17,4,2,-14,-3
C=CCCC(=O)N1C[C@H]2CON(C)[C@H]2C[C@H]1c1cccc(N2CCOCC2)c1,-4,3,-4,0,-2,-1
CCN(CC(=O)Nc1ccc2c(c1)OCCO2)C(=O)/C=C/c1ccc(OC)cc1OC,2,-8,3,2,4,-4
CC12CCC(=O)C=C1CCC1C2CCC2(C)C(c3csc(N)n3)CCC12 (stereo unspecified),79*,0,-27,7,5,1
Cc1ccc(-c2nc(CN(C)C3CCOC3)c(C)o2)s1 (stereo unspecified),-7,23,9,0,-14,-5
COc1ccc(N(C(=O)Cn2nnc(-c3ccc(F)cc3)n2)C(C)C(=O)NC2CCCC2)cc1OC (stereo unspecified),5,-8,-7,0,3,-2
Cn1cccc1/C=C1\CC(C(C)(C)C)C/C(=C\c2cccn2C)C1=O (stereo unspecified),-1,-9,3,0,24*,-2
O=C1NC(Cc2ccc(O)cc2)c2nc3ccc(F)cc3c(=O)n2-c2cc3ccccc3cc21 (stereo unspecified),23*,19,-10,6,9,-1
COc1ccc(F)cc1C(=O)C1CCCN(Cc2c(C)n(C)n(-c3ccccc3)c2=O)C1 (stereo unspecified),36*,22,-32,2,7,-14
CCCOC1CCCN(Cc2nc(-c3cnccn3)no2)C1 (stereo unspecified),4,-9,-2,0,-6,0
O=C(c1ccc(Cl)cc1)N1CCN(c2cc(=O)[nH]nc2-c2ccccc2)CC1,1,-17,12,0,28*,2
CN(C)S(=O)(=O)c1ccc(Cl)c(NC(=O)CSc2nc3c(cc2C#N)C(=O)CCC3)c1,15,19,-8,17*,3,-9
CCCCn1c(N)c(N(CC(C)C)C(=O)CCS(=O)(=O)c2ccc(C)cc2)c(=O)[nH]c1=O,-7,7,3,0,-11,-2
O=C(Nc1ccc(Cc2ccncc2)cc1)C1CCC(N2C(=O)C3C4C=CC(C4)C3C2=O)CC1 (stereo unspecified),-10,-1,-11,18*,2,6
CCn1c(=O)n(CCc2ccccc2)c(=O)c2c3c(sc21)CCCC3,6,7,-7,9,9,-2
CCC(c1nnnn1Cc1ccccc1)N1CCN(c2ccc(OC)cc2)CC1 (stereo unspecified),0,6,-2,0,-9,-10
Cc1ccc(NC(=O)C2C3CCC(O3)C2C(=O)O)c(Br)c1 (stereo unspecified),-16,13,11,1,-5,-3
Cc1ccc(/C=C/C(=O)OC(C)C(=O)NC2CCCCC2C)o1 (stereo unspecified),-6,2,4,1,8,-5
CCC(=O)c1ccc(OCC(O)CN2CCN(C(c3ccccc3)c3ccccc3)CC2)cc1 (stereo unspecified),70*,23,-34,1,-41,-13
O=C(COc1ccc(Cl)cc1Cl)NNC(=S)NC(=O)c1ccco1,-1,12,-1,0,-9,-2
O=c1cc(-c2c(O)c3ccccc3n(Cc3ccccc3)c2=O)[nH][nH]1,-3,10,5,17*,9,-5
Cc1nn(C(C)C(=O)NCCc2ccco2)c(=O)c2nn(-c3ccccc3)c(C)c12 (stereo unspecified),19,21,31*,0,-13,-1
CCn1nnnc1NCc1ccc(SC)cc1,-5,15,0,0,-2,-9
CC1CCC(C(C)C)C(OCC(O)C[N+]2(C)CCCCC2)C1 (stereo unspecified),76*,-6,-23,0,0,-6
SMILES,M1 antag,M1 PAM parental,M1 PAM,M1 ag parental,CHO-K1 Ca antag,M1 ag
CCOC(=O)C1=C(C)N(c2ccccc2)C(=O)NC1c1cccc([N+](=O)[O-])c1 (stereo unspecified),68*,6,-23,0,0,-9
COC(=O)c1ccc(NC(=O)Nc2ccc(F)cc2)cc1,13,7,-3,9,19,1
COc1ccccc1C1OCC(C)([N+](=O)[O-])CO1 (stereo unspecified),-6,17,3,1,-10,0
COc1cccc(CN(C)C(=O)C(Cc2ccccc2)NC(=O)c2ccccc2)c1OC (stereo unspecified),29*,-17,-12,5,13,-2
CCOC(=O)C1CCCN(CCC(=O)Nc2ccc(Br)cc2)C1 (stereo unspecified),20,5,-13,1,-3,-3
COc1ccc(/C=C/C(=O)c2cc(F)ccc2OC(=O)c2ccc(OC)c(OC)c2)cc1OC,10,15,0,4,2,-6
O=C(CCNC(=O)c1ccc([N+](=O)[O-])cc1)Nc1ccc(F)cc1F,6,-8,-6,0,18,-2
CC1(C(=O)NS(=O)(=O)c2cccc(Cl)c2)CCN1C(=O)c1ccccc1CCc1ccccc1 (stereo unspecified),-1,1,0,0,-9,-5
Cc1cccc(/C(N)=N/OC(=O)CCc2ccccc2)c1,31*,7,-23,0,-12,-5
CCOC(=O)C1CCN(C/C=C/c2ccccc2)CC1,-15,21,4,1,-13,-3
CCOC(=O)Cc1csc(NC(=O)Nc2cccc(Cl)c2)n1,8,-6,-10,8,15,1
COc1ccc(C(CC(=O)c2ccc(C)cc2)Nc2ccc([N+](=O)[O-])cc2)cc1 (stereo unspecified),9,18,-7,15*,14,-9
Cc1ccc2cc(NC(=O)c3ccccc3C)ccc2n1,2,15,2,0,-1,-3
Cc1ccc(C(=O)CCC(=O)N2CCN(C/C=C/c3ccccc3)CC2)cc1,-3,14,-9,2,0,24*
COc1cc(C2C3=C(COC3=O)Oc3cc4c(cc32)OCO4)ccc1OC(C)=O (stereo unspecified),-4,15,1,1,-14,-5
Cc1ccc(NC(=O)c2ccc(CN3CCc4ccccc4C3)cc2)cc1,5,18,-10,1,-10,-4
CC1=C(C)CC(C(=O)NC2CCN(C(C)C)CC2)C(C(=O)O)C1 (stereo unspecified),50*,-28,-22,0,18,-6
O=c1c2ccccc2nc(SCc2ccc([N+](=O)[O-])cc2)n1-c1ccccc1,12,0,23*,0,1,-3
COc1ccccc1N1CCN(C(=O)C2CCCN(S(=O)(=O)c3ccc4c(c3)oc(=O)n4C)C2)CC1 (stereo unspecified),26,-5,-24,21*,14,-3
Cc1cccc(NS(=O)(=O)c2cccc(C(=O)N3CCN(C/C=C/c4ccccc4)CC3)c2)c1,32*,2,-22,4,-18,-6
Cc1ccc(-c2nc(CS(=O)CC(=O)NCc3ccccc3)c(C)o2)cc1 (stereo unspecified),-15,23,24*,0,-20,5
